Assay outcomes deposited in PubChem BioAssay by National Center for Advancing Translational Sciences (NCATS).
FLuc counter – inhibits or activates purified firefly luciferase, miR-21 counter-screen; purified FLuc, Km substrates, luminescence inhibition; Potency, µM (series often up to 57.5 µM), usual class: inhibitors; 360,000 tested, 6.9% active; AID 588342; note: nearly all actives have a fitted effect of over 55% in size
Target sequence (P08659 whole entry, looked up): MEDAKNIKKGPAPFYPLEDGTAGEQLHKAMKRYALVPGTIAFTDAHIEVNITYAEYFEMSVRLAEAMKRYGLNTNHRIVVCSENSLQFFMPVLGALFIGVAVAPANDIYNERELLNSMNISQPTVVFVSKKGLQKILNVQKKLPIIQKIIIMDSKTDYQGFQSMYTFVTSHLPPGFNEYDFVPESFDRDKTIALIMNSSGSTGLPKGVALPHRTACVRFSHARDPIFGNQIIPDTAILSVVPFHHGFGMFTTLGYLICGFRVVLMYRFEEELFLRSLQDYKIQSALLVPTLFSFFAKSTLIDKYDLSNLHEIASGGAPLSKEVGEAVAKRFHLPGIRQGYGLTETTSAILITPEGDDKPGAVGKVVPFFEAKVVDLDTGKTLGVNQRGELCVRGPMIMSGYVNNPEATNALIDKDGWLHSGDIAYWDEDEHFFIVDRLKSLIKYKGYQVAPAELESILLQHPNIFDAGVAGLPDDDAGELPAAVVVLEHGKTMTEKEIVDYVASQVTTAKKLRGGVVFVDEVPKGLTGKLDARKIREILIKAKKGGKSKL
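Purified P. pyralis luciferase (10nM final) with 10uM D-luciferin and 10uM ATP (Km levels) in 50mM Tris acetate pH 7.5, 10mM Mg acetate, 0.01% Tween-20, 0.05% BSA; qHTS 6-point titration, ~60 µM downward; luminescence read.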
ELG1 genotoxic – induces genotoxicity in HEK293T cells with luciferase-tagged ELG1; HEK293T ELG1-luciferase reporter, luminescence, 16 h; Potency, µM (titrated, usually from 46 µM), most hits filed as activators; 330,000 tested, 1.3% active; note: nearly all actives have a fitted effect of over 60% in size
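Genotoxicity was scored as increased ELG1-luciferase reporter signal, measured by ONE-Glo luminescence (30 min, room temperature). Compound or vehicle exposure of the HEK293T reporter cells lasted 16 hr at 37°C.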
Rab9 promoter act – activates the Rab9 promoter. Potency, µM (series often up to 9.22 µM), most hits filed as activators. 320,000 tested, 2.8% active. AID 485297. Huh7 Rab9 promoter-luciferase reporter, luminescence, 24 h; note: nearly all actives have a fitted effect of over 60% in size
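Using Huh7 cells stably transfected with Rab9 promoter–luciferase, compounds were incubated 24 h at 37 °C, 5% CO2; luciferase luminescence was read 10 min after reagent addition.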
ELG1 repair inh – blocks ELG1-dependent DNA repair in HEK293T cells; Potency, µM (top dose mostly 46.1 µM), most hits filed as inhibitors; 330,000 tested, 2.3% active; HEK293T ELG1-luciferase reporter, luminescence, 16 h; DNA damage induced by 5-fluorouridine; note: nearly all actives have a fitted effect of over 55% in size
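DMSO vehicle served as the neutral condition. Each well held 2,000 cells given 5-fluorouridine plus compound; after 16 hr at 37 °C/5% CO2, ONE-Glo was added and luciferase measured 30 min later.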
NPC1 prom act – activates the NPC1 promoter; Huh7 NPC1 promoter luciferase reporter, 24 h; Potency, µM (top dose mostly 9.22 µM), hits mostly activators; 320,000 tested, 2.4% active; note: nearly all actives have a fitted effect of over 60% in size
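Huh7 reporter cells (NPC1 promoter driving luciferase) are dosed with compound for 24 h at 37 °C, 5% CO2; luciferase detection reagent is then added and luminescence measured after 10 min at ambient temperature.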
SMN2 splice enh – increases expression of the SMN2 splice variant | HEK293 SMN2-luciferase splicing reporter, luminescence, 30-36 h | Potency, µM (series often up to 46.1 µM), actives largely listed as activators | 210,000 tested, 2.8% active | AID 1458; note: nearly all actives have a fitted effect of over 55% in size
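qHTS luciferase splicing reporter: luminescence rises when SMN2 exon 7 is included in transfected HEK293 cells. Compound exposure lasted 30-36 h at 37C, with 4.5 mM final sodium butyrate as control, followed by a ONE-Glo read.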
Numbers stand for hits; n = inactive; u = inconclusive; x = not tested or not shown; [ ] = dose if it differs, or a comment. A selection: hits, their analogues and other compounds. The true share with any hit is near 9.3%. Calls come from the whole dose curve; as a rule, active = well fitted curve in the direction sought with a large enough effect; inconclusive = small, poorly fitted or top-dose-only effect, or another doubt; inactive = no such curve, though single readings can be large; an effect the other way counts as inactive or inconclusive.

SMILES | FLuc counter | ELG1 genotoxic | Rab9 promoter act | ELG1 repair inh | NPC1 prom act | SMN2 splice enh
C=CCOc1ccc(/C=N/Nc2ccccn2)cc1OC | 5.36µM | u | u | u | 3.55µM | 11.2µM
COc1cccc(/C=N/NC(=O)c2cc3c(OC)ccc(OC)c3[nH]2)c1O | n | u | n | 3.7µM | n | x
Cc1csc(SCC(=O)Nc2sc3c(c2C#N)CCC3)n1 | u | n | n | n | n | n
COc1cccc(CNC(=O)COC(=O)c2c(C)nn(-c3ccccc3)c2Cl)c1 | n | n | n | 23.1µM | n | x
Cc1nnc(NC(=O)c2ccccc2NC(=O)c2ccccc2)s1 | 8.5µM | n | n | u | n | x
COc1ccccc1NC(=O)NC1CCCCCCC1 | 13µM | n | n | u | n | x
Cc1cc(NC(=O)c2cnn3c(C(F)F)cc(-c4ccccc4)nc23)no1 | n | n | n | 8.2µM | n | n
CC(=O)c1ccccc1OC(=O)COc1ccc(Cl)cc1C | 17µM | n | n | n | n | n
COc1cccc(/C=N/Nc2nc(C)cc(=O)[nH]2)c1OC | u | n | n | u | n | x
CCOc1ccc(C(=O)/C=C/c2cn(CN3CCN(C)CC3)c3ccccc23)cc1 | 16.9µM | n | n | u | n | n
COc1ccc(-c2nc3ncccn3c2Nc2ccc3c(c2)OCCO3)cc1 | n | x | x | x | x | n
COc1cccc2cc(C(=O)N3CCN(c4ccccn4)CC3)c(=O)oc12 | u | n | n | n | n | n
CCO[C@@H]1c2c(ccc3ccc(=O)oc23)OC(C)(C)[C@H]1O | n | n | n | n | n | x
N#Cc1c(/N=C/c2ccc(-c3ccc(C(=O)O)c(Cl)c3)o2)sc2c1CCCC2 | 2.39µM | n | n | u | n | x
O=C(NCc1ccccc1)C1CCC1 | n | n | n | n | n | n
O=C(Nc1ccc(Br)cc1)c1cnc[nH]1 | 24µM | u | 3.5µM | u | u | x
c1cncc(CNc2cccc(-c3nc4ccccc4[nH]3)c2)c1 | 7.57µM | u | 2.51µM | u | 2.82µM | 0.891µM
CCSc1ccccc1-c1nc(-c2ccncc2)no1 | u | n | n | n | u | x
COc1ccc(NC(=O)c2cccc([N+](=O)[O-])c2)cc1 | u | u | u | u | u | n
Cc1c(CCC(=O)O)c(=O)oc2cc(OCc3ccccc3F)ccc12 | 26.9µM | n | n | n | n | x
CCOc1ccccc1-c1nc(-c2ccncc2)no1 | n | x | x | x | x | n
CC(C)CS(=O)(=O)C1=NSC2=NC(=O)/C(=C\c3ccc(OC(=O)c4ccco4)cc3)C(=N)N21 | u | n | n | n | n | x
CC(=O)N(C)c1ccc(NC(=O)Nc2ccc(C)cc2)cc1 | 24µM | u | u | u | n | u
COc1ccc(Cl)cc1NC(=O)CN1CCC(NC(=O)C2CC2)CC1 | n | n | n | 9.2µM | n | x
Cc1ccc(NC(=O)CSc2nnc(-c3n[nH]c4ccccc34)n2-c2ccccc2)c(C)c1 | n | n | n | 23µM | n | n
SMILES | FLuc counter | ELG1 genotoxic | Rab9 promoter act | ELG1 repair inh | NPC1 prom act | SMN2 splice enh
CC1(c2ccccn2)Nc2ccccc2-c2nc3ccccc3n21 (stereo not given) | u | n | n | u | n | n
COc1cc(/C=C2/C(=O)NN(c3ccc(Cl)cc3)C2=O)ccc1OC(=O)c1ccco1 | 23.9µM | n | n | u | n | n
N/C(=N\OC(=O)c1ccc2c(c1)OCO2)c1cccnc1 | 1.2µM | u | u | u | u | x
Cn1c(=O)c2c(nc(NCc3ccc4c(c3)OCO4)n2Cc2ccccc2Cl)n(C)c1=O | n | n | n | n | n | n
O=C(/C=C/c1ccc(Cl)cc1Cl)N1CCN(c2ccc([N+](=O)[O-])c(N3CCOCC3)c2)CC1 | n | n | n | n | n | n
CC(=O)OCC1(C)CN(c2ccccc2)N(C(C)=O)C1=O (stereo not given) | n | n | n | n | n | n
O=C(COC(=O)COc1ccc(Cl)cc1Cl)NC1CCCCCC1 | n | n | n | n | n | x
COc1ccc(Nc2nnc(SC(C)C(=O)NC3CC3)s2)cc1 (stereo not given) | x | n | x | n | x | x
Cc1sc(NC(=O)c2sc3nc4c(C)cccc4cc3c2N)c(C#N)c1C | 0.536µM | u | u | u | n | n
CCOC(=O)c1cnc(-n2nc(C)cc2C)nc1NC | u | n | n | n | u | n
Cc1ccc(/C=N/Nc2nnc(Cl)c3ccccc23)cc1 | 0.601µM | 2.31µM | u | u | u | 4.47µM
Cc1ccc(N=C2CCCN2Cc2ccccc2)c(C#N)c1 | 24µM | n | n | n | n | n
CCOc1ccc(CCNC(=O)c2nn(C)c3c2CS(=O)(=O)c2ccccc2-3)cc1OCC | n | n | n | 18µM | n | x
Clc1ccc(Sc2cnc3ccccc3n2)cc1 | 15µM | x | x | x | x | n
Cc1cc(/C=C2\SC(=S)N(Cc3ccco3)C2=O)c(C)n1-c1ccccc1 | 3µM | 5.2µM | 3.5µM | u | u | x
CCCn1nc(C(=O)NC2CCCc3ccccc32)c2ccccc2c1=O (stereo not given) | n | n | n | 16.4µM | n | n
Cc1ccccc1NC(=O)c1ccc(C)c(S(=O)(=O)N2CCN(C)CC2)c1 | n | n | n | n | n | x
O=C(C1CCN(S(=O)(=O)N2CCC3(CC2)OCCO3)CC1)N1CCC(Cc2ccccc2)CC1 | n | n | n | u | n | n
COc1ccc(CNC(=O)CN(C)CC(=O)Nc2ccccc2Br)cc1 | x | n | x | u | x | x
O=C(Nc1nc2c(Br)cc(Br)cc2c(=O)s1)c1ccco1 | n | n | n | n | n | x
CCN(c1cccc(C)c1)S(=O)(=O)c1nnc(NC(=O)C2CCCCC2)s1 | 15µM | x | x | x | x | x
CC(C)Nc1nc(NC(C)C)nc(N(C#N)C(C)C(=O)N(C)C)n1 (stereo not given) | n | n | n | n | n | x
CCn1c(CN2CCCCC2)nc2cc(NC(=O)c3ccccc3[N+](=O)[O-])ccc21 | n | x | x | x | x | x
Cc1nnnn1/C(=C\c1ccccc1)C(=O)OCC(=O)NC(C)(C)C | n | n | n | 16µM | n | n
CC(=O)n1cc(/C=N/NC(=O)c2ccc([N+](=O)[O-])cc2)c2ccccc21 | 6.7µM | n | n | n | n | x
